In paper PMC5700166:

Experiments:
Assay in all cases: protein-binding microarray (PBM); PBM: ~300 nM protein, 6 mM HEPES pH 7.8, 80 mM KCl, 0.5 mM EDTA, 0.5 mM EGTA, 6% glycerol, 35 ng/ul poly-dIdC, 1% milk, 1 h, room temperature; Ap Aiptasia and Nv Nematostella (sea anemones) / Co Capsaspora / Aq Amphimedon (sponge) / Dm Drosophila / Hu human; RHD is the Rel homology domain; high values mean tight binding
Conditions in all cases: dsDNA, one strand shown
GST-Ap-NF-kB RHD = molecular target: T1, GST-Ap-NF-kB RHD (Exaiptasia pallida (Aiptasia), UniProt A0A913YAJ5 2-422)
T1 sequence: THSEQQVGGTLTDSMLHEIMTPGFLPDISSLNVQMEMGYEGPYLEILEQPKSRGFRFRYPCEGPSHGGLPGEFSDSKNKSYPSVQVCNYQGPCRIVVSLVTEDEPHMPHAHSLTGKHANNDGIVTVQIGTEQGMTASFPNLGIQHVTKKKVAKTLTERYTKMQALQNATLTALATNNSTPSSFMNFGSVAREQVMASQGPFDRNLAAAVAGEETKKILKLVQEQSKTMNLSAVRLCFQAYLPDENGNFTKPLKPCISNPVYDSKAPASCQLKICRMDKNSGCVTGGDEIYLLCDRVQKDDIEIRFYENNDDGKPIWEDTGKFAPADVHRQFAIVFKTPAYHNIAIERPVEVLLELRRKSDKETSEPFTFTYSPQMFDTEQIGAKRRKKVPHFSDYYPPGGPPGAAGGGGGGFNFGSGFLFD

[1] = molecular target: T2, GST-Nv-NF-kB (Cys allele) (Nematostella vectensis, UniProt E5G601 2-411)
T2 sequence: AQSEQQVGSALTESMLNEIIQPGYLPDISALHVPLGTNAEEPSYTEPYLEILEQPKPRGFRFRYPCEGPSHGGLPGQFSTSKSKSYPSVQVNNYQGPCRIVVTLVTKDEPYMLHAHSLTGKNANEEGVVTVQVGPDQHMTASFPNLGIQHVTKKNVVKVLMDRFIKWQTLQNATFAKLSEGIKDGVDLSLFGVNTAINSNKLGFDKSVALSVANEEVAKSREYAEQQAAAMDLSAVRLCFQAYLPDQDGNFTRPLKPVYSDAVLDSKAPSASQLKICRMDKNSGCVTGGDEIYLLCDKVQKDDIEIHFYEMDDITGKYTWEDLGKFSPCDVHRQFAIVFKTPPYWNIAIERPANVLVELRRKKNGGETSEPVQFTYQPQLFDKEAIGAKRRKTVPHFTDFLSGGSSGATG

GST-Co-NF-kB = molecular target: T3, GST-Co-NF-kB (Capsaspora owczarzaki, UniProt F1ARL5 200-546)
T3 sequence: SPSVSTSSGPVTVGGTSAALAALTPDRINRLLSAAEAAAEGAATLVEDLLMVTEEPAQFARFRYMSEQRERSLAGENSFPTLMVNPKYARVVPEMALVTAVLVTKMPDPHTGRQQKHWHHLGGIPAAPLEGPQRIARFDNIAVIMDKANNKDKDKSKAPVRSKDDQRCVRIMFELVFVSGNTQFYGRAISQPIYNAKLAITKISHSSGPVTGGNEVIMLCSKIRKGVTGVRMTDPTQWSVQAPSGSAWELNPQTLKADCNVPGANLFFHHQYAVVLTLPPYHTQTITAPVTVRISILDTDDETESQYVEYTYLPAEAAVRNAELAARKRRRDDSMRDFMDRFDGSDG

GST-Dm-Relish = molecular target: T4, GST-Dm-Relish (Drosophila melanogaster, UniProt Q94527 99-473)
T4 sequence: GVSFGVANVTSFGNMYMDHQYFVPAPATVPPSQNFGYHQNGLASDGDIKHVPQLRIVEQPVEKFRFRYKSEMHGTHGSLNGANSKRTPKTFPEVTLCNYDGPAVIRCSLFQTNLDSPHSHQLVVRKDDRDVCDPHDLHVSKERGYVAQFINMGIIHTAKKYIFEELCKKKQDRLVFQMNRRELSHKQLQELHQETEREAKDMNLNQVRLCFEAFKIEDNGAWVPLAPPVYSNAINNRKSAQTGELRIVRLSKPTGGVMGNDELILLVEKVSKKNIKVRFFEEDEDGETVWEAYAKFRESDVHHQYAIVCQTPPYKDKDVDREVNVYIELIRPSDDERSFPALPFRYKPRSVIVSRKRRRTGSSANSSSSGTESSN

GST-Aq-NF-kB = molecular target: T5, GST-Aq-NF-kB (Amphimedon queenslandica, UniProt A9Y5G7 2-389)
T5 sequence: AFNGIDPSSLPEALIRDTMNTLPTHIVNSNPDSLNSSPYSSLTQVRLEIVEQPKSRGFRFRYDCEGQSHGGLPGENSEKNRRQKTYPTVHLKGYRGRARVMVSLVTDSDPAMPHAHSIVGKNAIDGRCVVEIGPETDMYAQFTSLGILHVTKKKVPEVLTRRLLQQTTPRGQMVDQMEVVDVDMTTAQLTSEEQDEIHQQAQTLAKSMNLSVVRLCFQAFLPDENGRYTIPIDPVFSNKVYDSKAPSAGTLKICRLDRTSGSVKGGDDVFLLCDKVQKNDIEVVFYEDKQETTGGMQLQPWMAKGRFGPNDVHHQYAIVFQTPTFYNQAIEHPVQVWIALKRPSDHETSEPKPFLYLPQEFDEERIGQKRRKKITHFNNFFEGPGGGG

Which binding signal (GST-Ap-NF-kB RHD) does the source give for “CCGATTAACATCAGGGGATCCACTGATGTTAATCGGGTCTTGATTCGCTTGACGCTGCTG” here?
The binding signal was 7.41 z-score.

And the binding signal [1]?
Its binding signal is 5.27 z-score.

What about the binding signal (GST-Co-NF-kB) of the same sequence?
Its binding signal is 2.76 z-score.

What about the binding signal (GST-Dm-Relish) of the same sequence?
The binding signal was 9.75 z-score.

What about the binding signal (GST-Aq-NF-kB) of the same sequence?
Its binding signal is 6.81 z-score.

How did the binding signal (GST-Ap-NF-kB RHD) turn out when “CCGATTAACATCAGGGAATTACATGATGTTAATCGGGTCTTGATTCGCTTGACGCTGCTG” was run?
The binding signal was 4.01 z-score.

And the binding signal [1]?
The binding signal was 5.15 z-score.

What about the binding signal (GST-Co-NF-kB) of the same sequence?
The binding signal was 4.3 z-score.

And the binding signal (GST-Dm-Relish)?
The binding signal was 8.99 z-score.

And the binding signal (GST-Aq-NF-kB)?
The binding signal was 4.92 z-score.

For “CCGATTAACATCAAATAGCCCCCTGATGTTAATCGGGTCTTGATTCGCTTGACGCTGCTG”, which binding signal (GST-Ap-NF-kB RHD) is on record?
The binding signal was 5.01 z-score.

And the binding signal [1]?
Its binding signal is 4.8 z-score.

And the binding signal (GST-Co-NF-kB)?
The binding signal was 2.9 z-score.

What about the binding signal (GST-Dm-Relish) of the same sequence?
The binding signal was 4.26 z-score.

And the binding signal (GST-Aq-NF-kB)?
The binding signal was 5.62 z-score.

For “CCGATTAACATCAGGGAATCCACTGATGTTAATCGGGTCTTGATTCGCTTGACGCTGCTG”, which binding signal (GST-Ap-NF-kB RHD) is on record?
The binding signal was 3.05 z-score.

What about the binding signal [1] of the same sequence?
The binding signal was 3.31 z-score.

And the binding signal (GST-Co-NF-kB)?
The binding signal was 2.25 z-score.

And the binding signal (GST-Dm-Relish)?
Its binding signal is 7.85 z-score.

What about the binding signal (GST-Aq-NF-kB) of the same sequence?
The binding signal was 5.29 z-score.

What does the source list for “CCGATTAACATCACTTCCCCCCATGATGTTAATCGGGTCTTGATTCGCTTGACGCTGCTG”?
binding signal (GST-Ap-NF-kB RHD): 4.7 z-score; binding signal [1]: 4.18 z-score; binding signal (GST-Co-NF-kB): 8.31 z-score; binding signal (GST-Dm-Relish): 3.34 z-score; binding signal (GST-Aq-NF-kB): 3.86 z-score

Which results are given for “CCGATTAACATCAGGGTTTTTTATGATGTTAATCGGGTCTTGATTCGCTTGACGCTGCTG”?
binding signal (GST-Ap-NF-kB RHD): 4.39 z-score; binding signal [1]: 5.06 z-score; binding signal (GST-Co-NF-kB): 1.36 z-score; binding signal (GST-Dm-Relish): 5.89 z-score; binding signal (GST-Aq-NF-kB): 6.24 z-score

Which results are given for “CCGATTAACATCAGGGGGTAGAATGATGTTAATCGGGTCTTGATTCGCTTGACGCTGCTG”?
binding signal (GST-Ap-NF-kB RHD): 4.45 z-score; binding signal [1]: 2.63 z-score; binding signal (GST-Co-NF-kB): 7.1 z-score; binding signal (GST-Dm-Relish): 2.13 z-score; binding signal (GST-Aq-NF-kB): 3.38 z-score

With “CCGATTAACATCAGGGATTCCCATGATGTTAATCGGGTCTTGATTCGCTTGACGCTGCTG” as the sequence, how does the binding signal (GST-Ap-NF-kB RHD) read?
Its binding signal is 4.88 z-score.

What about the binding signal [1] of the same sequence?
Its binding signal is 4.61 z-score.

What about the binding signal (GST-Co-NF-kB) of the same sequence?
Its binding signal is 2.91 z-score.

What about the binding signal (GST-Dm-Relish) of the same sequence?
Its binding signal is 10 z-score.

And the binding signal (GST-Aq-NF-kB)?
The binding signal was 6.04 z-score.

What does the source list for “CCGATTAACATCACATTGTCCCCTGATGTTAATCGGGTCTTGATTCGCTTGACGCTGCTG”?
binding signal (GST-Ap-NF-kB RHD): 4.03 z-score; binding signal [1]: 4.18 z-score; binding signal (GST-Co-NF-kB): 4.12 z-score; binding signal (GST-Dm-Relish): 1.73 z-score; binding signal (GST-Aq-NF-kB): 3.26 z-score

For “CCGATTAACATCAGGGAATACCATGATGTTAATCGGGTCTTGATTCGCTTGACGCTGCTG”, which binding signal (GST-Ap-NF-kB RHD) is on record?
Its binding signal is 3.14 z-score.

What about the binding signal [1] of the same sequence?
The binding signal was 2.92 z-score.

And the binding signal (GST-Co-NF-kB)?
The binding signal was 2.08 z-score.

What about the binding signal (GST-Dm-Relish) of the same sequence?
Its binding signal is 6.8 z-score.

What about the binding signal (GST-Aq-NF-kB) of the same sequence?
The binding signal was 4.48 z-score.

For “CCGATTAACATCAAAGTACCCCCTGATGTTAATCGGGTCTTGATTCGCTTGACGCTGCTG”, which binding signal (GST-Ap-NF-kB RHD) is on record?
Its binding signal is 6.74 z-score.

And the binding signal [1]?
Its binding signal is 4.38 z-score.

And the binding signal (GST-Co-NF-kB)?
The binding signal was 6.64 z-score.

What about the binding signal (GST-Dm-Relish) of the same sequence?
Its binding signal is 4.39 z-score.

What about the binding signal (GST-Aq-NF-kB) of the same sequence?
The binding signal was 4.52 z-score.

“CCGATTAACATCACGAGTTTCCCTGATGTTAATCGGGTCTTGATTCGCTTGACGCTGCTG” was tested. Which binding signal (GST-Ap-NF-kB RHD) did it give?
The binding signal was 3.04 z-score.

What about the binding signal [1] of the same sequence?
The binding signal was 4.31 z-score.

And the binding signal (GST-Co-NF-kB)?
The binding signal was 3.63 z-score.

And the binding signal (GST-Dm-Relish)?
Its binding signal is 1.16 z-score.

And the binding signal (GST-Aq-NF-kB)?
The binding signal was 3.88 z-score.

“CCGATTAACATCAGGGGGTGTTATGATGTTAATCGGGTCTTGATTCGCTTGACGCTGCTG” was tested. Which binding signal (GST-Ap-NF-kB RHD) did it give?
The binding signal was 4.69 z-score.

And the binding signal [1]?
The binding signal was 4.31 z-score.

And the binding signal (GST-Co-NF-kB)?
The binding signal was 3.42 z-score.

And the binding signal (GST-Dm-Relish)?
Its binding signal is 4.34 z-score.

And the binding signal (GST-Aq-NF-kB)?
Its binding signal is 5.4 z-score.
